PLK1 PBD block: PLK1 (human) polo-box domain binding inhibition. P53350. Plk1 PBD binding of FITC phosphopeptide, fluorescence polarization. Potency, µM, without a hit: max response, negative = inhibition, actives largely listed as inhibitors. actives 2.8% (n = 360,000). AID 720504; note: series mostly up to about 57 µM; nearly all actives have a fitted effect of over 65% in size
Target sequence (P53350 whole entry, looked up, the tested form may be a part): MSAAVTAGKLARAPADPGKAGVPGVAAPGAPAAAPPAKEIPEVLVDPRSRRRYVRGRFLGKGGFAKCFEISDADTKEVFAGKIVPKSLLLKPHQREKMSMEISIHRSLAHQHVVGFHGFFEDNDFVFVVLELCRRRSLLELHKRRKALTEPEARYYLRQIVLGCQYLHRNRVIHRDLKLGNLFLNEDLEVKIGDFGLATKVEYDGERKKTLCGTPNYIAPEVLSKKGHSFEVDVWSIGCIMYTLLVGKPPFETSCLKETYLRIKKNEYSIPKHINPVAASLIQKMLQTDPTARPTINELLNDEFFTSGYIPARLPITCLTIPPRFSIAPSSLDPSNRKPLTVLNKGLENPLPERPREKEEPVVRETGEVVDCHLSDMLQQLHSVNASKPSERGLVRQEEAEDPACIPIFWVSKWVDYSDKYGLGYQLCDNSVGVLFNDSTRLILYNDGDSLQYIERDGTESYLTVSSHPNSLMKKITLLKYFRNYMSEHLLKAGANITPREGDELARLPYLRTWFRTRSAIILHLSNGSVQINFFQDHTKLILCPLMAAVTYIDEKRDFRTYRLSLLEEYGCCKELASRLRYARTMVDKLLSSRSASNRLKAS
TDP1 inh: blocks human tyrosyl-DNA phosphodiesterase 1 | AID 485290 | actives 0.28% (n = 350,000) | Potency, µM (highest dose often 130 µM), for the others: at the highest dose activity change, negative = inhibition, most hits filed as inhibitors | recombinant TDP1, AlphaScreen DNA substrate cleavage; note: nearly all actives have a fitted effect of over 40% in size
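Here, a 5' biotin and 3' phosphotyrosine-FITC DNA oligonucleotide reports Tdp1 activity: intact substrate bridges AlphaScreen beads, while cleavage leaves a 3' phosphate and drops signal. All incubations at room temperature.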
TDP1 cell noCPT: qHTS for Inhibitors of human tyrosyl-DNA phosphodiesterase 1 (TDP1): qHTS in cells in absence of CPT; DT40 Tdp1-/- hTDP1 cells, no CPT, ATP luminescence, 48 h; Potency, µM (titrated, usually from 46.2 µM), for the others: at the top dose activity change, negative = growth inhibition, hits mostly inhibitors; actives 15% (n = 420,000); AID 686978, 2013; note: nearly all actives have a fitted effect of over 55% in size
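Seeded 400 DT40-hTDP1 cells/well (vehicle DMSO, no 20 nM CPT); pinned compounds; ≥48 hr at 37 °C; CellTiter-Glo luminescence as viability measure.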
KAT2A inh: blocks human GCN5L2 histone acetyltransferase | GCN5L2 HAT assay, ThioGlo1 CoA-SH fluorescence | Potency, µM (highest dose often 58.9 µM), for the others: at the top dose activity change, negative = inhibition, usual class: inhibitors | actives 0.21% (n = 390,000) | AID 504327
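Free CoA generated was detected with ThioGlo1 (50uM) fluorescence at Ex340nm/Em540nm, read immediately and after 20 min at room temperature. Enzyme, 20 nM in HEPES pH 7.5 buffer, saw compounds 15 min before adding 75uM H3(1-25) peptide and 70uM acetyl-CoA.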
VDR inh: vitamin D3 receptor (human) inhibition; VDR-SRC2-3 peptide fluorescence polarization, 2 h; Potency, µM, for the others: max response, negative = inhibition, usual class: inhibitors; actives 0.93% (n = 400,000); AID 504847
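Fluorescence polarization assay measuring small-molecule disruption of VDR binding to the coregulator peptide SRC2-3. Compounds were pin-transferred (23 nl) into the reagent mix and incubated 2 h at room temperature before reading.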
DT40 TDP1 CPT: DT40-hTDP1 cell growth loss with CPT; actives 12% (n = 420,000); Potency, µM (titrated, usually from 46.2 µM), inactives show top-dose activity change, negative = growth inhibition, usual class: inhibitors; chicken DT40 Tdp1-/-;hTDP1 cells + 20 nM CPT, ATP luminescence, 48 h; note: nearly all actives have a fitted effect of over 55% in size
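Chicken DT40 Tdp1-/- cells stably complemented with human TDP1 were seeded at 400 cells/well in medium containing 20 nM camptothecin, exposed to pin-transferred compounds, and grown at 37 °C for at least 48 hr. Viability was read as ATP luminescence.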
The depositor's hits bear a star; ? = inconclusive; / = no result shown; ! = not active in a repeat; [ ] = another dose, or the depositor's remark. A selection: hits, their analogues and other compounds. The true share with any hit is near 18%. Calls come from the whole dose curve; as a rule, active = well fitted curve in the direction sought with a large enough effect; inconclusive = small, poorly fitted or top-dose-only effect, or another doubt; inactive = no such curve, though single readings can be large; an effect the other way counts as inactive or inconclusive. % is set by controls: 0 for no effect and ±100 for the full control effect; potency is the fitted concentration of half-maximal effect.

SMILES	PLK1 PBD block	TDP1 inh	TDP1 cell noCPT	KAT2A inh	VDR inh	DT40 TDP1 CPT
Cc1nc(Nc2ccccc2)c2oc3ccc(Cl)cc3c2n1	2%	/	23µM*	-4%	-15%	?
CCn1c2ccc(OC)cc2c2nc3ccccc3nc21	-15%	0%	12µM*	-7%	4%	?
CCN(CC)c1ccc(/C=N/NC(=O)Cc2nnc(NC(=O)Nc3ccccc3)s2)cc1	-13%	-1%	21µM*	3%	5%	?
COC(=O)c1c(C)sc(-c2c(-c3ccc(OC)c(F)c3)[nH]c3c2c(=O)n(C)c(=O)n3C)c1O	/	-7%	6%	-2%	5%	8%
CC1=N/C(=C\c2ccc([N+](=O)[O-])cc2)C(=O)N1c1ccc(Cl)cc1	-3%	-4%	?	?	-8%	?
COc1cc(CCC(=O)Nc2ncc(C)s2)cc(OC)c1OC	1%	-9%	-15%	2%	-6%	4%
Cc1[nH]c2ccccc2c1C(=O)CSc1nc2cc(S(=O)(=O)N3CCCCC3)ccc2o1	-15%	6%	21µM*	2%	-8%	23µM*
CCOC(=O)c1cc(-c2ccc(F)cc2)n(CCC(=O)Nc2cc(OC)cc(OC)c2)c1C	/	3%	16µM*	-10%	17%	15µM*
Cn1cc(/C=N/NC(N)=S)c2ccccc21	-6%	/	3.3µM*	-16%	-15%	13µM*
COc1ccc(NC(=S)NCCc2ccccc2OC)c(OC)c1	-15%	5%	?	-11%	3%	?
CCc1nc2c(OCc3cccc(Cl)c3)cccn2c1N(C)C(=O)Nc1ccccc1OC	0%	/	23µM*	/	/	18µM*
COc1ccc(OC)c(CNC(=O)c2cc(-c3ccc(Cl)s3)nc3ccccc23)c1	/	-1%	9.2µM*	2%	-5%	15µM*
C=CCSc1nc2sc3c(c2c(=O)n1-c1ccccc1)CCN(C)C3	-13%	/	-17%	5%	7%	?
CCN1CCN(C(c2cccc(F)c2)c2c(O)cc(C)n(CCOC)c2=O)CC1 (centres undefined)	/	0%	-1%	-4%	4%	-3%
Cc1ccc(-c2ccc(/C=C3\SC(N4CCOCC4)=NC3=O)o2)cc1	-20%	5%	9.2µM*	-11%	-2%	10µM*
COc1cc2nc(C3CCC3)nc(N3CCN(c4ccccn4)CC3)c2cc1OC	3%	5%	9.2µM*	-5%	-14%	9.2µM*
COCCN(C(=O)c1ccco1)C(C(=O)NC1CCCC1)c1cccs1 (centres undefined)	-18%	4%[56.1 µM]	-21%	4%	8%	-25%
COc1ccc(CNC(=O)N2CCN(c3ccc(F)cc3)CC2)cc1Cl	-12%	9%	9.2µM*	-1%	24%	?
Cc1ccccc1C(=O)N1CCC(c2nc(-c3ccc(S(=O)(=O)N4CCCC4)cc3)no2)CC1	/	5%	-14%	2%	5%	-9%
NC(=O)c1c(NC(=O)C2COc3ccccc3O2)sc2c1CCN(Cc1ccccc1)C2 (centres undefined)	31%	1%	-25%	-7%	3%	0%
CCc1c(C)nc2ncnn2c1N1CCC(C(=O)Nc2ccccc2)CC1	-7%	3%	16µM*	1%	24%	?
Cc1ccccc1NC(=O)c1nc(S(C)(=O)=O)ncc1N(Cc1ccco1)Cc1sccc1C	/	3%	21µM*	-6%	-4%	16µM*
CC12CN(C(=O)c3ccccc3Br)CC(C)(CN(C(=O)c3ccccc3Br)C1)C2=O	5%	1%	-14%	-1%	-16%	12%
O=C(CN(c1ccc(Cl)c(Cl)c1)S(=O)(=O)c1ccccc1)N1CCc2ccccc2C1	-6%	5%	29µM*	-10%	15%	?
O=C(CCNC(=O)c1ccc(Br)cc1)NCC1COc2ccccc2O1 (centres undefined)	0%	5%[56.1 µM]	-13%	-9%	22%	?
SMILES	PLK1 PBD block	TDP1 inh	TDP1 cell noCPT	KAT2A inh	VDR inh	DT40 TDP1 CPT
COc1ccc(CCNC(=S)Nc2cccc3ccccc23)cc1	-17%	11%	16µM*	-6%	-2%	?
CCN(CC)c1ccc2cc(C(=O)c3cccs3)c(=O)oc2c1	?	/	?	/	/	18µM*
Cc1onc(-c2ccccc2)c1-c1nnc(CN2CCN(S(=O)(=O)c3ccccc3)CC2)o1	-1%	1%	16µM*	1%	-2%	15µM*
CCc1ccc2[nH]c(=O)c(CN(CCCN3CCOCC3)C(=O)Nc3cccc(Cl)c3)cc2c1	-7%	8%	15µM*	-17%	5%	?
Cc1ncc(CO)c(/C=N/NC(=S)Nc2ccc(Cl)c(Cl)c2)c1O	27µM*	2%	13µM*	-20%	?	16µM*
Cc1cc(C)cc(NC(=O)C(CC(C)C)NC(=O)C2CCCCC2)c1 (centres undefined)	/	-6%	?	-5%	-21%	?
COc1cc(SC)ccc1C(=O)Nc1cccc(S(=O)(=O)NC2=NCCCCC2)c1	-11%	-3%	?	0%	4%	21µM*
Cn1c(=N)n(CC(=O)c2ccc(Cl)c(Cl)c2)c2ccccc21	-15%	/	16µM*	-6%	-5%	13µM*
Cc1ccccc1Cn1cnc2c(cnn2C(C)(C)C)c1=O	-9%	-4%	?	?	2%	?
COc1ccccc1-c1nnc(NC(=O)c2ccc(S(=O)(=O)N(C)Cc3ccccc3)cc2)o1	-28%	10%	9.2µM*	-2%	18%	13µM*
Cc1ccc(S(=O)(=O)N(C)c2c(C)ccc(S(=O)(=O)N3CCN(C)CC3)c2C)cc1	-12%	3%	?	-5%	-6%	-9%
CCn1cc2nc(SCc3ccccc3Cl)n(Cc3ccc(OC)cc3)c(=O)c2n1	/	3%	15µM*	-9%	4%	26µM*
COc1cccc(-c2ccc3ncnc(N(C)C)c3c2)c1	/	/	?	-21%	-22%	21µM*
